# Laboratory results from article PMC5540273 (PLoS ONE, 2017).
# Columns and labels:
# Conditions in all cases: concentration: 1 μM, replicates: in singlicate; n = 1
# PIK4CB = tested on: T1, PIK4CB
# T1 construct: gene PI4KB
# PIKFYVE = tested on: PIKFYVE
# PIM1 = tested on: PIM1
# PIM2 = tested on: PIM2
# PIM3 = tested on: PIM3
# PIP5K1A = tested on: PIP5K1A
# PIP5K1C = tested on: PIP5K1C
# PIP5K2B = tested on: PIP5K2B
# PIP5K2C = tested on: T2, PIP5K2C
# T2 construct: gene PIP4K2C
# PKAC-alpha = tested on: T3, PKAC-alpha
# T3 construct: gene PRKACA
# PKAC-beta = tested on: T4, PKAC-beta
# T4 construct: gene PRKACB
# PKMYT1 = tested on: PKMYT1
# PKN1 = tested on: PKN1
# PKN2 = tested on: PKN2
# PLK1 = tested on: PLK1
# PLK2 = tested on: PLK2
# PLK3 = tested on: PLK3
# PLK4 = tested on: PLK4
# PRKCD = tested on: PRKCD
# PRKCE = tested on: PRKCE
# 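Note: KINOMEscan kinase panel screen.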
Compound,%Inh (PIK4CB) [%],%Inh (PIKFYVE) [%],%Inh (PIM1) [%],%Inh (PIM2) [%],%Inh (PIM3) [%],%Inh (PIP5K1A) [%],%Inh (PIP5K1C) [%],%Inh (PIP5K2B) [%],%Inh (PIP5K2C) [%],%Inh (PKAC-alpha) [%],%Inh (PKAC-beta) [%],%Inh (PKMYT1) [%],%Inh (PKN1) [%],%Inh (PKN2) [%],%Inh (PLK1) [%],%Inh (PLK2) [%],%Inh (PLK3) [%],%Inh (PLK4) [%],%Inh (PRKCD) [%],%Inh (PRKCE) [%]
O=C1NC(=O)C(c2ccc(Cl)cc2)=C1Nc1cccc(Cl)c1 [SB-317651],8,12,0,0,2,0,28,0,20,3,94.7,0,15,0,4,0,30,0,12,3
O=C(Nc1n[nH]c2cc(-c3ccsc3)ccc12)C1CC1 [SB-732932],27,0,18,0,11,61,3,52,3,0,18,9,56,4,2,24,0,0,0,0
NS(=O)(=O)c1cccc(N/C=C2\C(=O)Nc3ccc(S(=O)(=O)Cc4c(Cl)cccc4Cl)cc32)c1 [GSK398099],87,0,0,0,0,0,0,0,1,0,0,5,38,0,1,0,0,18,0,11
O=C(Nc1n[nH]c2nc(-c3ccco3)c(Br)cc12)C1CCN(Cc2ccccc2)C1.O=C(O)[C@H](O)[C@@H](O)C(=O)O (stereo not drawn) [SB-742034],14,7,9,5,28,0,0,0,0,10,15,8,0,41,3,24,5,22,35,1
Cl.Cl.Cl.N#Cc1ccc(CCNc2nccc(-c3cccc(CN4CCNCC4)c3)n2)cc1 [GSK2137462],26,0,20,0,13,0,0,0,11,13,5,18,0,2,5,5,0,6,18,76
COC(=O)c1cccc(NC(=O)NC2CCN(c3ccnc(Nc4ccc(F)cc4)n3)C2)c1 (stereo not drawn) [GSK1379725],6,0,30,0,0,0,14,9,0,0,0,0,0,0,0,0,0,0,0,4
CS(=O)(=O)CCNCc1nc(-c2ccc3ncnc(Nc4ccc(OCc5ccccc5)c(Cl)c4)c3c2)cs1.Cl [GW582764],0,25,14,0,0,47,52,10,56,0,2,0,0,0,0,0,0,0,0,6
Cc1ccc(NC(=O)Nc2ccc(Cl)cc2)cc1-c1ccc(C(=O)Nc2ccncc2)cc1 [GSK1398472],5,0,9,0,0,11,41,12,2,7,0,5,0,0,0,0,0,0,0,21
COC(=O)c1cccc(NC(=O)NC2CCN(c3ccnc(Nc4ccc(OC)cc4)n3)C2)c1 (stereo not drawn) [GSK1379746],21,41,0,0,0,17,10,19,48,0,0,0,11,0,0,0,0,0,0,8
CC(=O)c1c(C)c2cnc(Nc3ccn(C)n3)nc2n(C2CCCC2)c1=O,0,9,0,0,0,0,1,0,91.9,0,0,0,0,0,0,8,0,15,0,0
O=c1cc(N2CCOCC2)nc2n(Cc3cccc(Cl)c3Cl)c3ccccc3n12 [GSK2299009],0,0,0,0,0,0,17,0,0,0,11,32,21,0,0,0,0,7,32,3
Cc1c(Cn2c3ccccc3n3c(=O)cc(N4CCOCC4)nc23)cccc1C(F)(F)F [GSK2306394],90.3,0,6,0,0,0,8,20,0,0,0,0,100,0,0,0,0,0,0,0
Fc1ccc(-c2nc3n(c2-c2ccncc2)CCS3)cc1 [GI98581],0,0,0,0,0,33,47,0,12,33,23,10,0,0,0,0,0,0,1,0
COc1ccc(CSc2nnc(-c3ccc4nccn4c3)o2)cc1C(F)(F)F,0,0,6,9,0,2,0,43,0,10,26,28,3,33,0,42,16,11,20,21
Cc1ccc(NC(=O)Nc2ccc(Cl)c(C(F)(F)F)c2)cc1-c1ccc(C(=O)Nc2ccncc2)cc1 [GSK1398470],0,0,23,1,21,0,23,0,8,15,0,0,10,25,0,0,0,0,0,0
